Experimental data as given in PubChem BioAssay (NCATS).
A number with no mark means an inactive call. Records with an inconclusive call do not appear. Entries that show only a call come without a potency. Calls of active or inactive are those of the source. Unless noted, calls come from the whole dose curve; as a rule, active = well fitted curve in the direction sought with a large enough effect; inconclusive = small, poorly fitted or top-dose-only effect, or another doubt; inactive = no such curve, though single readings can be large; an effect the other way counts as inactive or inconclusive.

Target: Cytochrome P450 3A4 (Homo sapiens) (UniProt P08684)
Experiment: qHTS Assay for Inhibitors and Substrates of Cytochrome P450 3A4 (AID 884); note: nearly all actives have a fitted effect of over 50% in size; note: potency is the fitted concentration of half-maximal effect
Settings: recombinant CYP3A4, Luciferin-PPXE luminescence; series mostly up to 57.1 µM
Procedure, shortened: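 Luminescent readout of luciferin produced by CYP3A4 (20 nM) dealkylation of Luciferin-PPXE, 25 uM (its KM). NADPH-driven reaction ran 60 min at RT after 10 min compound preincubation; data scaled to 57 uM ketoconazole as 100% inhibition.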

Cytochrome P450 3A4 (Homo sapiens), sequence (P08684 whole entry, looked up): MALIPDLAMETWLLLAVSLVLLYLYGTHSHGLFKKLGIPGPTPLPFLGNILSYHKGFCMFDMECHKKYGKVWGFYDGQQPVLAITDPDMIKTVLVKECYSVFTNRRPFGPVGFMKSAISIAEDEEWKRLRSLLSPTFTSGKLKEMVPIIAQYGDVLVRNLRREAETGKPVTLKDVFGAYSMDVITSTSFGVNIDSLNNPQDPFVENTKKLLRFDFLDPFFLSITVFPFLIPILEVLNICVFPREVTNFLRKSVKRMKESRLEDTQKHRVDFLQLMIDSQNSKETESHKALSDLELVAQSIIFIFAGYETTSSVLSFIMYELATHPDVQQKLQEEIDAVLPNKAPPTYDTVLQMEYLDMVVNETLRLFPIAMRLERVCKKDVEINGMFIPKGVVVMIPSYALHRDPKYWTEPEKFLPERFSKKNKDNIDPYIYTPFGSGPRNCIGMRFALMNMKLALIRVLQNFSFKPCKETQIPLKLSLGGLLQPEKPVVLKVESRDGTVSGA

Compound	Potency
O=C(c1ccco1)N1CCC2(CC1)CCN(c1ccccn1)CC2	inactive
O=C(c1cccc(F)c1)N1CCC2(CC1)CCN(c1ccccn1)CC2	inactive
N#Cc1cccc(NC(=O)N2CC3(CCN(C(=O)c4cnccn4)CC3)C2)c1	inactive
O=C(Oc1ccccc1)N1CCC2(CC1)CCN(c1ccccn1)CC2	inactive
c1cncc(-c2nc(NCCN3CCOCC3)c3ccccc3n2)c1	7.94 µM (active)
Cn1cccc1C(=O)N1CCC[C@@]2(CCN(c3cccc(-c4ccccc4)c3)C2)C1	7.94 µM (active)

Target: Cytochrome P450 3A4 (Homo sapiens) (UniProt P08684)
Experiment: qHTS Assay for Activators of Cytochrome P450 3A4 (AID 885); note: nearly all actives have a fitted effect of over 65% in size; note: potency is the fitted concentration of half-maximal effect
Settings: recombinant CYP3A4, Luciferin-PPXE luminescence, 60 min; series mostly up to 57.1 µM
Procedure, shortened: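 CYP3A4 activity: Luciferin-PPXE O-dealkylation, 25uM substrate, 200mM KPO4, RT throughout. Read-out is luciferase luminescence; higher values reflect activation.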

Compound	Potency
O=C(c1cccc(F)c1)N1CCC2(CC1)CCN(c1ccccn1)CC2	3.16 µM (active)
COc1ccc(C(=O)N2CCC3(CCCN(Cc4nccs4)C3)CC2)cc1	inactive
COc1cccc(Cn2c(=O)c(-c3cccc(F)c3)nc3cncnc32)c1	inactive
c1cncc(-c2nc(NCCN3CCOCC3)c3ccccc3n2)c1	inactive
Cn1cccc1C(=O)N1CCC[C@@]2(CCN(c3cccc(-c4ccccc4)c3)C2)C1	inactive
COCCn1c(=O)c(-c2cccs2)nc2cnc(OCc3ccccc3)nc21	inactive

System: not listed separately
Experiment: qHTS Assay for Identification of Small Molecule Agonists for Hypoxia Response Element Signaling Pathway (AID 914; active = well fitted activation curve with a large enough effect in the signal ratio, with a control signal flat, not every such curve was filed as active; the % refers to the signal ratio)
Settings: ME-180 (cervical carcinoma) HRE-bla reporter, beta-lactamase ratio, CoCl2, 17 h; activation: active compounds read high
Procedure, shortened: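 Positive modulation of EC50 CoCl2-induced hypoxia response element signaling is measured in ME-180 cells with a beta-lactamase reporter. Compounds are titrated, incubation runs 17 hours, and %Activity derives from the blue/green ratio.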

Compound	activation [%]
Cc1cccc(CNc2cc(-c3ccccc3C)ncn2)c1	16.7
O=C(c1cnccn1)N1CCC2(CC1)CN(Cc1ccccc1)C2	6.71
N#Cc1ccc(CN2CCCC3(CCN(C(=O)c4cnccn4)CC3)C2)cc1	-10.7
N#Cc1cccc(NC(=O)N2CCCC3(CCN(C(=O)c4ccncc4)CC3)C2)c1	-1.72
Cc1noc(C)c1C(=O)N1CCC2(CC1)CCN(C(c1ccccc1)c1ccccc1)CC2	-2.4

System: not listed separately
Experiment: Confirmation and Secondary Assay for Modulators of Hemoglobin Beta Chain Splicing at IVS2 705 locus (AID 930);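 note: HeLa cells stably expressing the EGFP-705 splicing reporter; GFP fluorescence per well restored by corrected splicing of the IVS2-705 intron in EGFP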
Settings: HeLa EGFP-705 splicing reporter, GFP fluorescence, 48 h; series mostly up to 38.3 µM
Procedure, shortened: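 First, HeLa EGFP-705 cells are seeded at 500/well in Optimem with 2% FCS and left overnight. Next, compound or DMSO is added for 2 days. Finally wells are laser-scanned and total peak GFP intensity scored.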

Compound	outcome
Cc1cccc(CNc2cc(-c3ccccc3C)ncn2)c1	inactive
CN(C)Cc1ccccc1-c1cncnc1Nc1ccc(F)cc1	inactive
c1cncc(-c2nc(NCCN3CCOCC3)c3ccccc3n2)c1	inactive

System: not listed separately
Experiment: Primary qHTS for small molecule stabilizers of the endoplasmic reticulum resident proteome: Secreted ER Calcium Modulated Protein (SERCaMP) assay (AID 1508630)
Settings: SH-SY5Y GLuc-SERCaMP (Gaussia luciferase released on ER calcium loss) secretion, thapsigargin, luminescence; series mostly up to 38.4 µM
Procedure, shortened: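 The SH-SY5Y reporter protocol was run at 3 concentrations up to 38.3 uM (primary) or 11 concentrations (follow-up): 16 h compound, 100 nM thapsigargin for 4 h, then extracellular luciferase luminescence.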

Compound	outcome
O=C(c1ccncc1)N1CCC2(CCCN(c3ncccn3)C2)CC1	inactive
Cn1c(=O)c(-c2cc(F)cc(F)c2)nc2cnc(Oc3cccc(Cl)c3)nc21	inactive
O=C(c1cnccn1)N1CCC2(CCCN(c3ccncc3)C2)CC1	inactive
COc1ccc(Oc2ncc3ncc(=O)n(Cc4cccc(OC)c4)c3n2)cc1	inactive
O=C(Oc1ccccc1)N1CCC[C@@]2(CCN(c3ccccc3)C2)C1	inactive
O=C(c1csnn1)N1CCC[C@@]2(CCN(c3ccccc3)C2)C1	inactive
N#CCCn1c(=O)cnc2cnc(Nc3ccccc3)nc21	inactive
O=C(c1ccco1)N1CCC2(CC1)CCN(c1ccccn1)CC2	inactive
O=C(c1cccc(F)c1)N1CCC2(CC1)CCN(c1ccccn1)CC2	inactive
O=c1c(CCc2ccccc2)nc2cnc(Nc3ccccc3)nc2n1Cc1cccs1	inactive
O=C(c1cnccn1)N1CCC2(CC1)CCN(c1cccc(-c3ccccc3)c1)CC2	inactive
CCNc1ncc2nc(-c3cccs3)c(=O)n(-c3ccc(OC)cc3)c2n1	inactive
CC(=O)N1CCC2(CCN(Cc3ccc(C#N)cc3)CC2)CC1	inactive
COc1ccc(C(=O)N2CCC3(CCCN(Cc4nccs4)C3)CC2)cc1	inactive
Cc1cccc(CNc2cc(-c3ccccc3C)ncn2)c1	inactive
N#Cc1ccc(CN2CCC3(CC2)CCN(C(=O)c2cnccn2)CC3)cc1	inactive
O=C(Nc1ccccc1)N1CCCC2(CCN(C(=O)c3cccc(F)c3)CC2)C1	inactive
O=c1c(-c2ccc(F)c(F)c2)nc2cncnc2n1Cc1ccccc1	inactive
COc1ccc(C(=O)N2CCC3(CCCN(c4ccccc4)C3)CC2)cc1	inactive
Cn1cccc1C(=O)N1CCC2(CCCN(Cc3nccs3)C2)CC1	inactive
O=C(c1ccncc1)N1CCC2(CCN(Cc3cc(C(F)(F)F)cc(C(F)(F)F)c3)CC2)CC1	inactive
N#CCCn1c(=O)c(-c2cccs2)nc2cnc(Oc3ccccc3)nc21	inactive
O=C(c1cnccn1)N1CCC2(CC1)CN(Cc1ccccc1)C2	inactive
O=C(c1csnn1)N1CCC2(CCCN(c3ccccn3)C2)CC1	inactive
CN(C)Cc1ccccc1-c1cncnc1Nc1ccc(F)cc1	inactive
N#Cc1cccc(NC(=O)N2CC3(CCN(C(=O)c4cnccn4)CC3)C2)c1	inactive
O=C(Oc1ccccc1)N1CCC2(CC1)CCN(c1ccccn1)CC2	inactive
COCCn1c(=O)c(-c2ccc(OC)cc2)nc2cnc(Nc3ccccc3)nc21	inactive
